PubChem BioAssay AID504334 (NMMLSC, 2011)
Calls of active or inactive are those of the source.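 Rule for the calls: active = response relative to DMSO over 150%; inconclusive = yeast strain with under 70 recorded events; inactive = the rest.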

Assay: AGP1-GFP expression modulators, hit retest, confirmation, cell-based, flow cytometry, S. cerevisiae, cherry pick set 3 (AID 504334);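 note: median GFP fluorescence per well by flow cytometry over the all cells gate; ratio of sample to mean DMSO control signal so DMSO = 100% not 0%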
Conditions: S. cerevisiae AGP1-GFP strain, 3 h, at 10 µM, hits give high values

For `COc1ccc(OC)c2c(C)cc(C)nc12`, the percent response vs DMSO was 97.1% (inactive).

In the case of `COc1cccc(N/C=C/C(=O)c2ccc(Cl)cc2)c1`, the percent response vs DMSO was 93.8% (inactive).

With `CCOC(=O)CS(=O)(=O)c1nc(-c2ccccc2)cc(C(F)(F)F)n1` the percent response vs DMSO was 122% (inactive).

For `O=C(O)CCCCCNc1ncnc2ccc(Br)cc12`, the percent response vs DMSO was 101% (inactive).

For `NC(=O)c1ccnc2c(O)cccc12`, the percent response vs DMSO was 100% (inactive).

With `COc1ccccc1-c1cc(C(F)(F)F)nc(S(C)(=O)=O)n1` the percent response vs DMSO was 130% (inactive).

For `CCC(C)Nc1nc(N)c([N+](=O)[O-])c(Nc2ccccc2OC)n1` (stereo not drawn), the percent response vs DMSO was 104% (inactive).

With `COCCCNc1nc(N)c([N+](=O)[O-])c(Nc2ccccc2OC)n1` the percent response vs DMSO was 103% (inactive).

With `COc1ccc(NC(=O)O/N=C2/CCCc3ccc(OC)cc32)cc1` the percent response vs DMSO was 95.8% (inactive).

In the case of `COc1ccccc1Nc1nc(NCCCN(C)C)nc(N)c1[N+](=O)[O-]`, the percent response vs DMSO was 102% (inactive).

With `COc1cc(=O)n(C)c2c(O)cccc12` the percent response vs DMSO was 98.1% (inactive).

For `CCN(CC)c1ncnc2ccc(Br)cc12`, the percent response vs DMSO was 97.8% (inactive).

In the case of `CCN(CC)C(=O)Oc1cc(=O)n(C)c2ccccc12`, the percent response vs DMSO was 100% (inactive).

In the case of `CC(=O)CC(=O)Nc1ccc(C(N)=O)cc1`, the percent response vs DMSO was 100% (inactive).

For `CSc1ccccc1OCc1cc(C(=O)N2CCN(C)C(c3ccccc3)C2)no1` (stereo not drawn), the percent response vs DMSO was 101% (inactive).

In the case of `O=C(Nc1ccc(-c2nc3ccccc3o2)cc1)c1cccnc1`, the percent response vs DMSO was 100% (inactive).

With `CC(=O)Nc1ccc(-c2nc3ccccc3o2)cc1` the percent response vs DMSO was 96.8% (inactive).

With `Oc1c(I)cc(Cl)c2cccnc12` the percent response vs DMSO was 100% (inactive).
